Experimental data as given in PubChem BioAssay AID2551 (National Center for Advancing Translational Sciences (NCATS), 2010).
The campaign covered roughly 310,000 compounds. About 17,000 (5.5%) were called active. A call without a number means that no potency is given here. Roughly 11% stayed inconclusive and do not appear here. This is one part of a sample in which actives are shown more often than they occur. Values without a mark were called inactive. The call rests on the fitted dose curve; in most records, active means well fitted inhibition curve with a large enough effect; inconclusive means small, poorly fitted or top-dose-only effect, or effect the other way; inactive means no such curve, though single readings can be large or run the other way.

Molecular target: Nuclear receptor ROR-gamma (Mus musculus) (UniProt P51450)
Sequence (P51450 whole entry, looked up): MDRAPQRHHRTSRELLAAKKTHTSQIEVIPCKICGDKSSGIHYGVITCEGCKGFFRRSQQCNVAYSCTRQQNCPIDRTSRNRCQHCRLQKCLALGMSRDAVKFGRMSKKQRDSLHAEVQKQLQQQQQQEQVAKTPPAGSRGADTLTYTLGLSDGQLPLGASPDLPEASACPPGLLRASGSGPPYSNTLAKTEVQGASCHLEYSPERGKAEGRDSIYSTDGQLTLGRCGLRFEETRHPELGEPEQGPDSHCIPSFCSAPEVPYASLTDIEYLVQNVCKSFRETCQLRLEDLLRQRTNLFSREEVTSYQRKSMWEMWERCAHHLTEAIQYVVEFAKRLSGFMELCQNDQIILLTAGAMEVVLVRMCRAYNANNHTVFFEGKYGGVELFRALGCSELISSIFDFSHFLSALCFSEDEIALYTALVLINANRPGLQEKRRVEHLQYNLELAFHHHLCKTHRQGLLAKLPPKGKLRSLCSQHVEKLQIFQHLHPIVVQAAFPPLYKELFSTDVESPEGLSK
Experiment: qHTS for inhibitors of ROR gamma transcriptional activity; further: nearly all actives have a fitted effect of over 60% in size
Conditions: Drosophila S2 Gal4-RORgamma UAS-luciferase reporter, 20 h; series mostly up to 53.6 µM
Method in brief: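 Stably transfected Drosophila Schneider cells are the test system, with ROR gamma fused to Gal4 and luciferase under UAS control; luminescence is read after 20 hr of 700 uM copper sulfate induction at ambient temperature.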
Potency means the concentration at half of the fitted maximal effect.

Compound	Potency	activity change, negative = inhibition
COc1cccc(N2CCN(c3ccc4nnc(CCC(=O)N5CCN(C)CC5)n4n3)CC2)c1	inactive	
Cc1cccc(C(=O)N2CCCC(Nc3ccc(C(C)C)cc3)C2)n1 (centres undefined)	inactive	
C[C@H]1[C@H]2c3nc4ccccc4n3C[C@H]1ON2C1CCCCC1	11.2 µM (active)	
CC1(C)CC(=O)c2ccc(O)cc2O1	inactive	
C[n+]1cc(-c2ccccc2)oc1-c1ccccc1	inactive	
CCN1CCN(CCNC(=O)c2ccc3c(c2)NC(=O)/C(=C\c2ccc(OC)c(OC)c2)S3)CC1	inactive	
CN=C1S/C(=C\c2c(OC)cc(OC)cc2OC)C(=O)N1C	inactive	
C=CCn1c2ccccc2c2nnc(SCc3[nH]c(=O)[nH]c3C(=O)CCCCC(=O)OCC)nc21	12.6 µM (active)	
COc1cc2c(cc1/C=C1/NC(=O)N(c3ccccc3)C1=O)OCO2	inactive	
CN1CCN(S(=O)(=O)c2ccc(NC(=S)NC(=O)C3CC3)cc2)CC1	inactive	
O=C(Nc1ccccc1)C1CC(=O)n2c(nc3ccccc32)N1 (centres undefined)	inactive	
C=CCNc1scc(-c2ccccc2)[n+]1CC=C	12.6 µM (active)	
Cc1ccccc1NC(=O)CCNS(=O)(=O)c1ccc2[nH]c(=O)oc2c1	inactive	
COc1ccc(CNS(=O)(=O)c2ccc(-c3cnc(C4CC4)o3)cc2)cc1	inactive	
O=C(c1ccco1)N1CCN(Cc2cccc(C(F)(F)F)c2)CC1	inactive	
COC(=O)c1ccc(OC(=O)c2cnccn2)cc1	inactive	
Cc1cccc(COc2ccccc2/C=N/Nc2ccc([N+](=O)[O-])cc2)c1	inactive	
CCOC(=O)c1c(C(C#N)C#N)cc(C)nc1C		-1.43% [at 10 µM]
COc1ccc(NC(=O)/C(Cl)=C(/Cl)S(=O)Cc2ccc(C)cc2)cn1 (centres undefined)	inactive	
O=C(CN1C(=O)COc2ccc(Cl)cc21)Nc1ccc(N2CCOCC2)cc1	inactive	
Cc1cc(C)cc(NC(=S)NCCc2c[nH]c3ccccc23)c1	7.08 µM (active)	
O=C(NCc1ccco1)/C(=C/c1cccc([N+](=O)[O-])c1)NC(=O)c1ccco1	inactive	
COc1ccc(NC(=O)c2nc(-n3nc(C)cc3C)ccc2Cl)cc1Cl	inactive	

Compound	Potency	activity change, negative = inhibition
O=C(NCCc1ccccc1)c1ccc2c(c1)N(Cc1ccccc1)CCS2	inactive	
CCCc1cc(-c2n[nH]c(=S)n2CC)c2ccccc2n1	11.2 µM (active)	
COc1ccc(CCOC(=O)CNC(=O)c2ccc(Cl)cc2Cl)cc1	inactive	
CCCCC(O)(CCCC)C(=O)NN(C(=O)CCl)c1ccccc1	12.6 µM (active)	
CCOC(=O)C1(CCOC)CCN(Cc2ccc(C(=O)OC)cc2)CC1	7.08 µM (active)	
CCC(C)N1CC(=O)N2Cc3[nH]c4ccccc4c3C[C@H]2C1=O (some centres undefined)	inactive	
CC(=O)OCC(=O)[C@@]1(O)CC[C@@H]2[C@H]3CCC4=CC(=O)C=C[C@]4(C)[C@]3(F)[C@@H](O)C[C@@]21C		-4.5% [at 2.98 µM]
CCCCCC(O)(CCN1CCCCC1)c1ccccc1 (centres undefined)	inactive	
O=C(O)c1ccccc1C(=O)Nc1nc(-c2ccccc2)cs1	inactive	
O=C(/C=C/c1ccc([N+](=O)[O-])o1)NNC(=O)c1ccc(F)cc1	2.82 µM (active)	
Cc1cccc(OCC(=O)NCCNC(=O)c2cccnc2)c1	inactive	
CCC(C)c1ccc(NC(=S)N2CCCC2)cc1 (centres undefined)	8.91 µM (active)	
N#Cc1ccc(C(=O)Nc2cccc3cccnc23)c(F)c1	inactive	
COc1ccc(-c2csc(NC(=O)c3ccc(N4C(=O)CCC4=O)cc3)n2)cc1OC	inactive	
Cc1nn(C(C)(C)C)c(OC(=O)CC(C)C)c1S(=O)(=O)c1ccccc1	inactive	
CC(C)(C)c1ccc(/C=C/C(=O)NCCCn2ccnc2)cc1	inactive	
COCC1CCN(C(=O)C2CCC(=O)N(CC3CCCCC3)C2)CC1 (centres undefined)	inactive	
COc1cccc(-n2cc(C(=O)O)c3ccccc3c2=O)c1	inactive	
Cc1ccc(S(=O)(=O)N(C)CC(=O)NCCc2c[nH]c3ccccc23)cc1	inactive	
COc1ccc(C2/C(=C(/O)c3ccc4c(c3)CC(C)O4)C(=O)C(=O)N2Cc2ccncc2)cc1 (centres undefined)	inactive	
O=S(=O)(c1ccc(Br)cc1)c1nc(-c2ccccc2)oc1N1CCOCC1	inactive	
CCCCOC(=O)c1[nH]c(C)c(C(=O)OC)c1C	inactive	
CCc1nc(N2CCN(C(C)=O)CC2)c2c3c(sc2n1)CCCC3	inactive	

Compound	Potency	activity change, negative = inhibition
CN(c1ccccc1)S(=O)(=O)c1cc(C(=O)Nc2nc3ccccc3[nH]2)ccc1Cl	2.82 µM (active)	
COc1ccc2c(CC(=O)N3CCc4cc(OC)c(OC)cc4C3)coc2c1	inactive	
Cc1cccc(NS(=O)(=O)c2ccc(C(=O)NCC(C)(C)N3CCOCC3)cc2)c1C	inactive	
COc1ccccc1N1CCN(S(=O)(=O)c2ccc3c(c2)NC(=O)CS3)CC1	inactive	
CC(C(=O)NC1CCCCC1)N1C(=O)c2cccc3cccc1c23 (centres undefined)	inactive	
O=C(Nc1ccccc1Cl)/C(Cl)=C(\Cl)S(=O)c1ccccc1 (centres undefined)	0.891 µM (active)	
CCCCN1C(=O)C(C)=C(C)C1OCCc1ccc(OC)c(OC)c1 (centres undefined)	inactive	
O=c1c2ccccc2[nH]c(=S)n1CCN1CCC(=C(c2ccc(F)cc2)c2ccc(F)cc2)CC1	11.2 µM (active)	
CCOc1cc(/C=N/n2cnnc2)c(Br)cc1O	7.08 µM (active)	
COc1cccc(NC(=O)CSc2nnc(Cc3ccc(OC)c(OC)c3)o2)c1	inactive	
O=C(Nc1ccc(O)cc1)c1ccc(NC(=O)c2ccco2)cc1	inactive	
COc1ccc(S(=O)(=O)N(CC(=O)N/N=C/c2ccccc2C(=O)O)c2ccccc2OC)cc1	inactive	
C/C(Cc1ccccc1)=N\NC(=O)CNC(=O)c1ccccc1Cl	inactive	
COc1ccc(O)c(C=Nc2cc(C)on2)c1	inactive	
COc1ccc(-n2cnnc2SCC(=O)Nc2cccc(S(N)(=O)=O)c2)cc1	inactive	
COc1ccc(CNC(=O)c2ccc3oc(C(C)C)nc3c2)cc1	inactive	
Cc1cc(SCC(=O)NCCN2C(=O)CSC2=O)nc2ccccc12	11.2 µM (active)	
Cc1cc(C(=O)N/N=C/c2ccc(O)c([N+](=O)[O-])c2)c(C)n1-c1ccc(F)cc1	inactive	
Cc1ccccc1-c1ccc(C(=O)O)s1		-6.92% [at 96.6 µM]
CCCc1ccc(-c2csc(NC(=O)Cc3cccs3)n2)cc1	12.6 µM (active)	
COc1ccccc1CNC(=O)c1ccc(N(C)S(=O)(=O)c2ccc(C)cc2)cc1	inactive	
Cc1c(C)c2ccc(OCC(=O)N3CCN(c4cccc(Cl)c4)CC3)cc2oc1=O	inactive	
CN(C(=O)CC1C(=O)NCCN1Cc1ccc(F)cc1Cl)C1CCCCC1 (centres undefined)	11.2 µM (active)	
